Data taken from PubChem BioAssay (Tox21).
Several values for one entry are separate records, joined by “and”; a condition that tells them apart may be missing. Identical values can stand only once. Results filed as inconclusive are left out. A structure can be active in one record and inactive in another. Activity calls are given as the source filed them. Calls follow the shape of the dose curve; as a rule, active = well fitted curve in the direction sought with a large enough effect in the repeat runs; inconclusive = weak or mixed curves; inactive = no such curve, though single readings can be large; an effect the other way counts as inactive or inconclusive.

Legend:
[1] = Caspase-3/7 induction in HepG2 cells by small molecules, qHTS assay (AID 1346978); also: nearly all actives have a fitted effect of over 15% in size; also: potency is read from the fitted curve at half-maximal effect
Outline: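 Caspase-3/7 induction was measured by Caspase-Glo 3/7 luminescence (30 min, room temperature) after a 17 hr compound exposure of wild-type HepG2 cells seeded at 2,000 per well and pre-incubated 5 hr.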

[2] = Caspase-3/7 induction in CHO-K1 cells by small molecules, qHTS cell viability counter screen (AID 1346979); also: nearly all actives have a fitted effect of over 35% in size; also: potency is read from the fitted curve at half-maximal effect
Outline: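 Viability readout by fluorescence (CellTiter-Fluor) on wild-type CHO-K1 cells exposed for 16hr at 37C and 5% CO2 to compounds delivered in DMSO; reagent incubated 1hr before reading.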

[3] = Caspase-3/7 induction in HepG2 cells by small molecules, qHTS cell viability counter screen (AID 1346981); also: nearly all actives have a fitted effect of over 30% in size; also: potency is read from the fitted curve at half-maximal effect
Outline: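 CellTiter-Fluor fluorescence measured viability in the same wells used for Caspase-Glo 3/7. HepG2 (wild type) at 2,000 cells/well were pre-incubated 5 hr, dosed, and given reagent at 16 hr, with 1 hr further at 37C.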

[4] = molecular target: Nuclear receptor subfamily 1 group I member 2 (Rattus norvegicus) (UniProt Q9R1A7); assay: Rat pregnane X receptor (rPXR) activation by small molecules, qHTS assay (AID 1346983); conditions: rPXR luciferase reporter cells, One-Glo luminescence, 24 h; max activation: stronger effect = higher value; also: nearly all actives have a fitted effect of over 20% in size; also: potency is read from the fitted curve at half-maximal effect
Chain of Nuclear receptor subfamily 1 group I member 2 (Rattus norvegicus) (Q9R1A7 whole entry, looked up): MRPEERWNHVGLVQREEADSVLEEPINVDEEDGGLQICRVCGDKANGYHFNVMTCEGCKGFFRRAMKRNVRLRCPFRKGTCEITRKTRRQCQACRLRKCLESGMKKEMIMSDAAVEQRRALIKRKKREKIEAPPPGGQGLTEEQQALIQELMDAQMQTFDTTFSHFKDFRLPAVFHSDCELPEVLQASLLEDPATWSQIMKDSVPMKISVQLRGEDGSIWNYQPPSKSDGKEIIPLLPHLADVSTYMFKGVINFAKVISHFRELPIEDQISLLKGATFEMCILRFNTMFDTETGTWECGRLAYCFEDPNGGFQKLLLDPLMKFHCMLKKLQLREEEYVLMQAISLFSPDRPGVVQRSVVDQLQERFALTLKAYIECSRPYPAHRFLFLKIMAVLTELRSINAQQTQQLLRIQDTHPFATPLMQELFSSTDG
Outline: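 Luminescent readout (One-Glo luciferase, 30 min room temperature) followed 24 hr compound treatment at 37 C of rPXR cells plated 2,000 per well and preincubated 5hr; qHTS format with compounds delivered in DMSO.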

[5] = molecular target: Cytochrome P450 2D6 (Homo sapiens) (UniProt P10635); assay: Cytochrome P450 Family 2 Subfamily D Member 6 (CYP2D6) small molecule antagonists: luciferase reporter qHTS assay (AID 1671196); also: nearly all actives have a fitted effect of over 50% in size; also: potency is read from the fitted curve at half-maximal effect; as to activity change, negative = inhibition: series mostly up to about 120 µM
Chain of Cytochrome P450 2D6 (Homo sapiens) (P10635 whole entry, looked up): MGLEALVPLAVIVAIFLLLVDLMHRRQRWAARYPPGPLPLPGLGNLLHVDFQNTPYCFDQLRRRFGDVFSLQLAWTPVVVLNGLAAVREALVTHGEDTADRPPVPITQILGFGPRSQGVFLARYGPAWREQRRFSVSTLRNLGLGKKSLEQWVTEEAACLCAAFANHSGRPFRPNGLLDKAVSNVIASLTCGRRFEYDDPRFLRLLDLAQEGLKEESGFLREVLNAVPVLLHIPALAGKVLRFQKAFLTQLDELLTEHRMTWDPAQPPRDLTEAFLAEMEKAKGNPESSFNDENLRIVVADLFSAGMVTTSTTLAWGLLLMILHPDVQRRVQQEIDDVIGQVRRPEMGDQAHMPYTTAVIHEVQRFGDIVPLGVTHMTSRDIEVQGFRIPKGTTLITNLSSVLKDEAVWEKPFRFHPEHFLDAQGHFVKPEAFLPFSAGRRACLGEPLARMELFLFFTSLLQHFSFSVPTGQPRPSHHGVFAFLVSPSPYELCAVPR
Outline: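 CYP2D6 activity was followed as luminescence from its luciferin product after a 1 h NADPH-driven reaction at room temperature. Enzyme-substrate mix and compound were pre-incubated for 10 min, and the signal was read 20 min after adding detection reagent.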

[6] = molecular target: Cytochrome P450 2C19 (Homo sapiens) (UniProt P33261); assay: Cytochrome P450 Family 2 Subfamily C Member 19 (CYP2C19) small molecule antagonists: luciferase reporter qHTS assay (AID 1671197); also: nearly all actives have a fitted effect of over 65% in size; also: potency is read from the fitted curve at half-maximal effect; as to activity change, negative = inhibition: series mostly up to about 120 µM
Chain of Cytochrome P450 2C19 (Homo sapiens) (P33261 whole entry, looked up): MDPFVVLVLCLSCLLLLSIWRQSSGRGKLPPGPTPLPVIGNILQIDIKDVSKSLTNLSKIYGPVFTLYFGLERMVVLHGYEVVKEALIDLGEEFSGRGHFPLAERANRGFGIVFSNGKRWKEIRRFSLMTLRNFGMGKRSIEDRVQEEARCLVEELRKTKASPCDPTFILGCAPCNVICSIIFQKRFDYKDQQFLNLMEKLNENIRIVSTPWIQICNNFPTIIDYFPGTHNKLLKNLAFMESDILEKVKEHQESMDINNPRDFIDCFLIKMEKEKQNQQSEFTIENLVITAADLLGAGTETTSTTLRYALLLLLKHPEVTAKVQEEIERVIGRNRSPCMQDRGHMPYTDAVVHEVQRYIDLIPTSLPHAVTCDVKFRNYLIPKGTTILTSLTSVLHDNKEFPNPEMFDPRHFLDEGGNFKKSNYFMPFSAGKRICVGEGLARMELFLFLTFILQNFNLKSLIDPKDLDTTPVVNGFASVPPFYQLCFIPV
Outline: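 CYP2C19 P450-Glo, 1536-well qHTS. Cpd + enzyme/proluciferin substrate 10 min RT; + NADPH regen, 37C 1 h; stop with luciferin detection reagent, 20 min RT, luminescence (RLU). Pos ctrl ketoconazole.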

[7] = molecular target: Cytochrome P450 2C9 (Homo sapiens) (UniProt P11712); assay: Cytochrome P450 Family 2 Subfamily C Member 9 (CYP2C9) small molecule antagonists: luciferase reporter qHTS assay (AID 1671198); also: nearly all actives have a fitted effect of over 50% in size; also: potency is read from the fitted curve at half-maximal effect; as to activity change, negative = inhibition: series mostly up to about 120 µM
Chain of Cytochrome P450 2C9 (Homo sapiens) (P11712 whole entry, looked up): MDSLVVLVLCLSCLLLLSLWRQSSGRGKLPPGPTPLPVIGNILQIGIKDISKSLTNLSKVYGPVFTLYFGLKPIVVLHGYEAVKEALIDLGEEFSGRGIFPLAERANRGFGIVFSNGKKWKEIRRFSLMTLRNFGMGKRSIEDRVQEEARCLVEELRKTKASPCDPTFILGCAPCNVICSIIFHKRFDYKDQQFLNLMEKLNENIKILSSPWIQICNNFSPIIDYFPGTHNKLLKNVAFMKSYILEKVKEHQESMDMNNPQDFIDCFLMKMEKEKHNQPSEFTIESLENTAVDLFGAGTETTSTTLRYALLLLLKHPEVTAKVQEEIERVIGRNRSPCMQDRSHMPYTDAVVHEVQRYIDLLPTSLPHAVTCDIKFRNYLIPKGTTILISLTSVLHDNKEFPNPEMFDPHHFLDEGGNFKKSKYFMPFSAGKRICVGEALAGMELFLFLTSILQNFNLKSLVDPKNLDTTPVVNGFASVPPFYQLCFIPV
Outline: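 Enzyme-substrate mix preincubated with compound 10 min at room temperature; reaction started with NADPH regeneration solution, 1 h 37C. Luminescent luciferin product read after 20 min detection reagent.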

[8] = molecular target: Cytochrome P450 1A2 (Homo sapiens) (UniProt P05177); assay: Cytochrome P450 Family 1 Subfamily A Member 2 (CYP1A2) small molecule antagonists: luciferase reporter qHTS assay (AID 1671199); also: nearly all actives have a fitted effect of over 50% in size; also: potency is read from the fitted curve at half-maximal effect; as to activity change, negative = inhibition: series mostly up to about 120 µM
Chain of Cytochrome P450 1A2 (Homo sapiens) (P05177 whole entry, looked up): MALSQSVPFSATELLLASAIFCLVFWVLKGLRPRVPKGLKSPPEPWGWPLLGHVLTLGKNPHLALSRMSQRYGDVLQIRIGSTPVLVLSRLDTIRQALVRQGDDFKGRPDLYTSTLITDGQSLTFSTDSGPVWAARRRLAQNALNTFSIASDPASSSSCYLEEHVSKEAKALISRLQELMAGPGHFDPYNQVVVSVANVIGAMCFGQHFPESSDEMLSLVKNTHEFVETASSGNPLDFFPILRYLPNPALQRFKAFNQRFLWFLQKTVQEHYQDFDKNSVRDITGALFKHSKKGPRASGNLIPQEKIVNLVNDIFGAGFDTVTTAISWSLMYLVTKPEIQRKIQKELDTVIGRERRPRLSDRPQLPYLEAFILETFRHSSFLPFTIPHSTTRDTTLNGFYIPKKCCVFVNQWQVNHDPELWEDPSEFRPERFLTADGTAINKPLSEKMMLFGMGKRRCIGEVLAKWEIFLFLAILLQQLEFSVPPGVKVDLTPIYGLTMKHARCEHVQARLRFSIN
Outline: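 Luminescence from luciferin formed by CYP1A2 from a proluciferin substrate, read 20 min after detection reagent. Compound was pre-incubated 10 min with enzyme-substrate, and reaction started with NADPH regeneration solution for 1 h at room temperature; furafylline control.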

[9] = Caspase-3/7 induction in CHO-K1 cells by small molecules, qHTS assay (AID 1346980); also: nearly all actives have a fitted effect of over 15% in size; also: potency is read from the fitted curve at half-maximal effect
Outline: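 Luminescent Caspase-Glo 3/7 read (30min, room temperature) quantified apoptosis induction. Cells were wild-type CHO-K1, treated with compound for 17hr at 37 C and 5% CO2.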

[10] = molecular target: Voltage-gated inwardly rectifying potassium channel KCNH2 (Homo sapiens) (UniProt Q12809); assay: Human Ether-a-go-go-Related Gene (hERG) channel small molecule antagonists: fluorescence cell-based qHTS assay (AID 1671200);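 also: hERG-expressing U2OS cells given a thallium stimulus after FluxOR II dye loading; series mostly up to about 77 µM; nearly all actives have a fitted effect of over 50% in size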
Chain of Voltage-gated inwardly rectifying potassium channel KCNH2 (Homo sapiens) (Q12809 whole entry, looked up): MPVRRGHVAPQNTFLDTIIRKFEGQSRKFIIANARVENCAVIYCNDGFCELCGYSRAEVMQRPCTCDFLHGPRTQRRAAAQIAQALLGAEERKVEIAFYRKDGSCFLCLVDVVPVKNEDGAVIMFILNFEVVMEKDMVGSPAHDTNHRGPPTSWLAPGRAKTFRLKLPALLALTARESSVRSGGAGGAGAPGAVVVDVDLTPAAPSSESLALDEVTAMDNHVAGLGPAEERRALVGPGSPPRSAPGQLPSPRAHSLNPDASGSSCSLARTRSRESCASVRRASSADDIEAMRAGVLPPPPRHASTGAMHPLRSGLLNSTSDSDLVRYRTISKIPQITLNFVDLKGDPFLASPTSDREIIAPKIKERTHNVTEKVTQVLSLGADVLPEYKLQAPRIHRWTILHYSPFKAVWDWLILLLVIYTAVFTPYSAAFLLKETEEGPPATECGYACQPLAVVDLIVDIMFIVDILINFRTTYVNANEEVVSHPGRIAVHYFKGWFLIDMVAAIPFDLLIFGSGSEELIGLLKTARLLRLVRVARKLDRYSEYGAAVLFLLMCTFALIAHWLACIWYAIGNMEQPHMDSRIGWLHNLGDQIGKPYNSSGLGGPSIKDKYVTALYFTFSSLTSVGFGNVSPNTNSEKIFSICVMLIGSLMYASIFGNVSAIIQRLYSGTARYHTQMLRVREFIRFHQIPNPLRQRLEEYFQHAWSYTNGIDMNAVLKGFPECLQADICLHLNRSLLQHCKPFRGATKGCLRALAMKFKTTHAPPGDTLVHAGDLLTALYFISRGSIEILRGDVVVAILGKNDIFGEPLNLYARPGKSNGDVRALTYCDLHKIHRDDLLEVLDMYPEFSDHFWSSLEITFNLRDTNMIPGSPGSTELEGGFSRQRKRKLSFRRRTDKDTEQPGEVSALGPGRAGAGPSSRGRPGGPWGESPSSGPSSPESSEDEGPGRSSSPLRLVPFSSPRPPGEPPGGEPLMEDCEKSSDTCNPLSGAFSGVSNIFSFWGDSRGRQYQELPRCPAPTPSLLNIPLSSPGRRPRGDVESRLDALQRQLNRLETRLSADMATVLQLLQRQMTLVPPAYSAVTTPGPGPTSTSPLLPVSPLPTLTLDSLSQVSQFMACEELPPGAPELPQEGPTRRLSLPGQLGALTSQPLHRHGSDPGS
Outline: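 Thallium served as the potassium surrogate; its influx into dye-loaded U2OS cells carrying the channel was measured by fluorescence over 2 min.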

[11] = molecular target: Cytochrome P450 3A4 (Homo sapiens) (UniProt P08684); assay: Cytochrome P450 Family 3 Subfamily A Member 4 (CYP3A4) small molecule antagonists: luciferase reporter qHTS assay (AID 1671201)
Chain of Cytochrome P450 3A4 (Homo sapiens) (P08684 whole entry, looked up): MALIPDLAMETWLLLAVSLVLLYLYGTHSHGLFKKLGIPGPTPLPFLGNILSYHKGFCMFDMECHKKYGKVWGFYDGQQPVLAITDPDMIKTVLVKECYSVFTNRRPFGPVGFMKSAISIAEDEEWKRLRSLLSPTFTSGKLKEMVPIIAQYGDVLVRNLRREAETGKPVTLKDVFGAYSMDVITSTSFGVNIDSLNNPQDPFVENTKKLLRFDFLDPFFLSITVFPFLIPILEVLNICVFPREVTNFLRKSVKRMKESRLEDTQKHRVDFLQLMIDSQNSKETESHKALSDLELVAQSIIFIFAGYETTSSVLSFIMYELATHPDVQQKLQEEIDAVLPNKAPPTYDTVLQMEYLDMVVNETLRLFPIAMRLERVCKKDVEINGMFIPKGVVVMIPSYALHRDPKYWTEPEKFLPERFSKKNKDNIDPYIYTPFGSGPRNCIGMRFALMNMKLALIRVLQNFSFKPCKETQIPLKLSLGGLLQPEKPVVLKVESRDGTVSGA
Outline: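 Relative luminescence units after 20 min with luciferin detection reagent served as read-out. Beforehand, CYP3A4 turned over a proluciferin substrate for 1 h at room temperature with NADPH regeneration, following 10 min compound preincubation.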

[12] = molecular target: Nuclear receptor subfamily 1 group I member 2 (Homo sapiens) (UniProt O75469); assay: Human pregnane X receptor (PXR) small molecule agonists, qHTS assay (AID 1346982); also: nearly all actives have a fitted effect of over 35% in size; also: potency is read from the fitted curve at half-maximal effect
Chain of Nuclear receptor subfamily 1 group I member 2 (Homo sapiens) (O75469 whole entry, looked up): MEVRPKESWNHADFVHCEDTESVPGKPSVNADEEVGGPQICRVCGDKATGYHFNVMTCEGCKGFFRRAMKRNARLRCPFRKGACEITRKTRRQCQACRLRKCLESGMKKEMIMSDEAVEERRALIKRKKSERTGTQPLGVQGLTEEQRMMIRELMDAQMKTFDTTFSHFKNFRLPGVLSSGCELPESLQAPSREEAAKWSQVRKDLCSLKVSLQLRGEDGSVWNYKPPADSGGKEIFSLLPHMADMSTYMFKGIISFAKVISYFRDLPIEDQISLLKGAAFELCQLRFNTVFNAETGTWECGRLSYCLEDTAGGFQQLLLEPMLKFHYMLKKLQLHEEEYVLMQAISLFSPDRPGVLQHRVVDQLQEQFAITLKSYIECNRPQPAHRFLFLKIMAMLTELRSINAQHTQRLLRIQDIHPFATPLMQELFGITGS
Outline: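 Agonist mode: luminescence from ONE-Glo after 24 h compound exposure at 37C in HepG2 cells carrying hPXR-responsive CYP3A4 luciferase, plated in charcoal-stripped serum medium 5 h beforehand.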

[13] = molecular target: Nuclear receptor subfamily 1 group I member 2 (Homo sapiens) (UniProt O75469); assay: CYP3A4 induction through human pregnane X receptor (PXR) by small molecules, qHTS assay (AID 1346984); also: nearly all actives have a fitted effect of over 40% in size
Outline: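 Read-out is luminescence after One-Glo addition, following a 3 hr, 37C incubation with Luciferin-IPA CYP3A4 substrate (3uM final). Before that, compounds were on DPX-2 cells (HepG2 co-transfected with PXR element plus CYP3A4-promoter luciferase) for 24 hr at 37C.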

[14] = molecular target: Nuclear receptor subfamily 1 group I member 2 (Homo sapiens) (UniProt O75469); assay: Human pregnane X receptor (PXR) activation by small molecules, qHTS assay (AID 1346985); also: nearly all actives have a fitted effect of over 40% in size
Outline: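 DPX-2 cells (HepG2 co-transfected with a PXR response element and a CYP3A4-promoter luciferase construct) were seeded at 2,000 per well, rested 5 hr at 37C, then exposed to DMSO-dissolved compounds for 24 hr. Activation was read as luciferase luminescence.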
% is scaled to controls: 0 for no effect and ±100 for the full control effect.

CN[C@H]1CC[C@@H](c2ccc(Cl)c(Cl)c2)c2ccccc21
active: Potency [1] 13.3 µM | Potency [2] 29.8 µM | Potency [3] 29.8 µM | Potency [5] 1.55 µM | Potency [6] 3.89 µM | Potency [7] 30.9 µM | Potency [8] 17.4 µM
inactive: max activation [4] 8.99%

COc1ccc(C(Cl)=C(c2ccc(OC)cc2)c2ccc(OC)cc2)cc1
active: Potency [6] 7.93 µM and 12.6 µM and 4.36 µM | Potency [7] 8.9 µM and 7.96 µM and 7.76 µM
inactive: Potency [1] | Potency [2] | Potency [9] | Potency [3] | Potency [5] | Potency [8] | Potency [10] | Potency [11]

C/C=C/C=C/C(=O)O
inactive: Potency [1] | Potency [2] | Potency [9] | Potency [3] | max activation [4] 0.352% | Potency [10]

CNNCc1ccc(C(=O)NC(C)C)cc1
inactive: Potency [1] | Potency [2] | Potency [9] | Potency [3] | max activation [4] -1.77% | Potency [10]

C=C1CC[C@H](O)C/C1=C\C=C1/CCC[C@]2(C)[C@@H]([C@H](C)CCCC(C)C)CC[C@@H]12
active: Potency [2] 48.1 µM | Potency [12] 17.1 µM | Potency [6] 35.3 µM | Potency [7] 25 µM
inactive: Potency [3] | max activation [4] 1.13% | Potency [13] | Potency [5] | Potency [10]

Cc1cc(=O)oc2cc(O)ccc12
inactive: Potency [1] | Potency [9] | Potency [3] | Potency [12] | max activation [4] -6.81% | Potency [13] | outcome [14] | Potency [5] | Potency [6] | Potency [7] | Potency [10] | Potency [11]
active: Potency [8] 31.7 µM and 25.2 µM and 17.4 µM

O=CC(=O)c1ccccc1
active: Potency [5] 12.6 µM | Potency [6] 35.6 µM | Potency [8] 35.6 µM
inactive: Potency [1] | Potency [9] | Potency [3] | Potency [12] | Potency [7] | Potency [10] | Potency [11]

CC(C)c1c(C(=O)Nc2ccccc2)c(-c2ccccc2)c(-c2ccc(F)cc2)n1CC[C@@H](O)C[C@@H](O)CC(=O)O
inactive: Potency [9] | Potency [3]
active: Potency [1] 26.3 µM

C1CCC(C(CC2CCCCN2)C2CCCCC2)CC1 (configuration not stated)
inactive: max activation [4] -20.4% | Potency [13] | outcome [14] | Potency [7] | Potency [8]
active: Potency [1] 33.5 µM | Potency [3] 29.8 µM | Potency [12] 6.68 µM | Potency [5] 1.1 µM | Potency [6] 24.5 µM

COc1ccc2c(c1)c(CC(=O)O)c(C)n2C(=O)c1ccc(Cl)cc1
35.8 µM (active) and inactive: Potency [5]
active: Potency [2] 61.5 µM | Potency [7] 22.6 µM and 17.8 µM and 13.8 µM
inactive: Potency [1] | Potency [9] | Potency [12] | Potency [6] | Potency [8] | Potency [10] | Potency [11]

Nc1ccc2c(c1)CN1C(=O)c3ccccc3C1=N2
inactive: caspase activation [1] -14.3% [at 19 µM] | caspase-3/7 activation [9] -7.02% [at 19 µM] | activity change, negative = inhibition [10] 0.308% [at 15.8 µM]
active: Potency [12] 0.073 µM | Potency [5] 6.01 µM | Potency [6] 3.01 µM | Potency [7] 3.79 µM | Potency [8] 0.499 µM

C1=CC2C3C=CC(C3)C2C1 (configuration not stated)
inactive: Potency [1] | Potency [2] | Potency [9] | Potency [3] | Potency [6] | Potency [10] | Potency [11]
active: Potency [5] 6.99 µM | Potency [8] 57 µM

CC/C(=C(\c1ccccc1)c1ccc(OCCN(C)C)cc1)c1ccccc1
24.5 µM (active) and inactive: Potency [9]
active: Potency [1] 27.5 µM and 54.4 µM and 61.1 µM | Potency [2] 54.4 µM [middle of 4 runs] | Potency [3] 61.1 µM [middle of 4 runs]
inactive: max activation [4] -0.827%

O=C1NC(=O)C(c2ccccc2)(c2ccccc2)N1
inactive: Potency [1] | Potency [2] | Potency [9] | Potency [3] | Potency [10]

O=C1NS(=O)(=O)c2ccccc21
inactive: Potency [1] | Potency [2] | Potency [9] | Potency [3] | max activation [4] -1.81% | Potency [10]

CC1(C)O[C@@H]2C[C@H]3[C@@H]4CCC5=CC(=O)C=C[C@]5(C)[C@@]4(F)[C@@H](O)C[C@]3(C)[C@]2(C(=O)CO)O1
inactive: Potency [1] | Potency [2] | Potency [9] | Potency [3] | Potency [6] | Potency [8] | Potency [10]
active: Potency [4] 12.6 µM
31.9 µM (active) and inactive: Potency [5]
